Shown are actives, neighbours in structure and some others; about 1% of the full set was active somewhere.
MEX-5 binding: C. elegans MEX-5 TCR-2 RNA binding activity; activity score (negative = inhibition of binding), % at 10 µM; 300,000 tested, 0.38% active; Q9XUB2; MEX-5/FITC-TCR2 RNA binding, fluorescence polarization; stronger effect = lower value; AID 1832;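 active = inhibition past about -25% in most replicates, and total fluorescence under double the plate's negative control median, limit read from the data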;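 note: 0% = DMSO and -100% = 5 µM competing unlabeled TCR2 RNA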
EBNA-1 inhibitor: blocks EBNA-1 binding to DNA | inhibition, % at 14.8 µM | 300,000 tested, 0.34% active | EBNA-1 DNA binding, fluorescence polarization; in the data active = inhibition above about 28%
EBV gp42 inh: inhibitors of Epstein-Barr virus glycoprotein 42; 220,000 tested, 0.42% active; inhibition, % (tested at 21.74 µM); Fluorescence polarization binding assay, mP read-out; in the data active = inhibition above about 50%
Target sequence (Q1HVG2 whole entry, looked up): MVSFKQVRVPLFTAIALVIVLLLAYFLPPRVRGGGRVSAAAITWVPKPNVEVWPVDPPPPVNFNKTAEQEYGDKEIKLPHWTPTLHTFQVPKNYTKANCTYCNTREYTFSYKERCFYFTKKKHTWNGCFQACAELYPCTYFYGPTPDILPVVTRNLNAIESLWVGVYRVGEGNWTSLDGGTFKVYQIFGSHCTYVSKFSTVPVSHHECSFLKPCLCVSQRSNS
ZTA counter: ZTA (EBV) inhibition in EBNA-1 counter-screen. P03206. ZTA-DNA binding, fluorescence polarization. inhibition, % at 11 µM. 320,000 tested, 0.15% active. AID 2234; in the data active = inhibition above about 33%
Target sequence (P03206 whole entry, looked up): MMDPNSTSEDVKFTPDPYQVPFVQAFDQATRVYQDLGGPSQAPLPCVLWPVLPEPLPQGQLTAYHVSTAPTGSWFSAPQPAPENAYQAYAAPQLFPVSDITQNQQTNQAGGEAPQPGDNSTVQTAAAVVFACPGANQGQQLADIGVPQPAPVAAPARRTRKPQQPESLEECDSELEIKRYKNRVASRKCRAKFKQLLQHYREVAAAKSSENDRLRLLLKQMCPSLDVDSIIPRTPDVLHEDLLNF
EBNA-1 inh conf: EBNA-1 (EBV) inhibition, confirmation; AID 2292; 830 tested, 35% active; shares compounds with EBNA-1 inhibitor; inhibition, % at 14.8 µM; Recombinant EBNA-1 DBD, Cy5-DNA fluorescence polarization;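 active = mean inhibition across replicates above a set limit taken from the earlier primary screen, cut at about 28% in these data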;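 note: plate controls were EBNA-1 protein with DMSO for no effect and wells lacking EBNA-1 for full effect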
ZTA counter trip: counter-screen for EBNA-1 inhibitors: Epstein-Barr virus ZTA inhibitors, triplicate; shares compounds with EBNA-1 inhibitor; Zta-ZRE DNA binding, Cy5 fluorescence polarization; inhibition, % at 11.1 µM; 830 tested, under 10 active;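 active = mean inhibition over triplicates above a set limit taken from the primary EBNA-1 screen, cut at about 37% in these data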;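 note: purified full length Zta protein with Cy5 labeled ZRE DNA probe; 0% = Zta with DMSO and 100% = wells lacking Zta protein; inhibitors lower polarization by freeing the labeled DNA probe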
* marks the source's active call; other numbers are inactive results.

How did O=C(CCCCCC(=O)N(CCO)CCO)N(CCO)CCO do in these assays?
MEX-5 binding: 1; EBNA-1 inhibitor: -6; EBV gp42 inh: -5; ZTA counter: 3

What do the screens show for `CCOC(=O)Nc1ccccc1C(=O)Nc1cc(C)cc(C)c1`?
MEX-5 binding: 2; EBNA-1 inhibitor: -4; EBV gp42 inh: 2; ZTA counter: -13

Results for CCOc1ccc(CCNC(=O)COC(=O)COc2ccc(Br)cc2)cc1OCC ?
MEX-5 binding: -1; EBNA-1 inhibitor: -2; ZTA counter: -2

What do the screens show for `CCCOc1ccc(-c2c(=O)n(O)c3ccccc3[n+]2[O-])cc1`?
MEX-5 binding: 2; EBNA-1 inhibitor: -5; ZTA counter: -4

How did CCOc1ccc(N(CC(=O)N/N=C(\C)c2cccc(NC(C)=O)c2)S(=O)(=O)c2ccccc2)cc1 do in these assays?
MEX-5 binding: -2; EBNA-1 inhibitor: 53*; ZTA counter: -2; EBNA-1 inh conf: 10; ZTA counter trip: 7

How did COc1ccc2[nH]c3nc(SCc4nnc(-c5ccc(C)cc5)o4)nnc3c2c1 do in these assays?
MEX-5 binding: -2; EBNA-1 inhibitor: 55*; EBV gp42 inh: -16; ZTA counter: 3; EBNA-1 inh conf: 40*; ZTA counter trip: 6

What do the screens show for `O=C(NN1C(=O)/C(=C/C=C/c2ccccc2)SC1=S)c1ccncc1`?
MEX-5 binding: 6; EBNA-1 inhibitor: -16; EBV gp42 inh: -3; ZTA counter: 8

Results for CC[N+](C)(C)CCN(Cc1ccc(Cl)cc1)c1ccccn1 ?
MEX-5 binding: 1; EBNA-1 inhibitor: -2; EBV gp42 inh: -22; ZTA counter: -3

Results for Cc1ccc(NC(=O)CCN2C(=O)c3cccc4cccc(c34)C2=O)cc1 ?
MEX-5 binding: -3; EBNA-1 inhibitor: -16; EBV gp42 inh: -1; ZTA counter: -10

How did Cc1ccc(NCC(=O)Nc2cccc(S(=O)(=O)N(C)C)c2)cc1S(=O)(=O)N1CCCCCC1 do in these assays?
MEX-5 binding: -2; EBNA-1 inhibitor: 5; ZTA counter: 3

What do the screens show for `CCCCN(C(=O)c1cc(CC)c(C)s1)c1c(N)n(CC(C)C)c(=O)[nH]c1=O`?
MEX-5 binding: 2; EBNA-1 inhibitor: 66*; ZTA counter: -16; EBNA-1 inh conf: 4; ZTA counter trip: -6

How did CCc1nnc(NC(=O)CSc2ccc(-c3nc4ccc(C)cc4[nH]3)cn2)s1 do in these assays?
MEX-5 binding: -2; EBNA-1 inhibitor: 45*; EBV gp42 inh: -6; ZTA counter: -6; EBNA-1 inh conf: 15; ZTA counter trip: -2

Results for COc1ccc(NC(=O)Nc2ccc(OC)cc2)cc1 ?
MEX-5 binding: 1; EBNA-1 inhibitor: 54*; EBV gp42 inh: -2; ZTA counter: 4; EBNA-1 inh conf: 32*; ZTA counter trip: 0

What do the screens show for `O=C(Nc1cc(F)cc(F)c1)c1ccc(NCCc2ccccc2)c([N+](=O)[O-])c1`?
MEX-5 binding: -5; EBNA-1 inhibitor: 74*; EBV gp42 inh: -236; ZTA counter: 11; EBNA-1 inh conf: 5; ZTA counter trip: 7

Results for Cc1ccc(-c2csc(/C(C#N)=C/Nc3ccc4c(c3)OCCO4)n2)cc1 ?
MEX-5 binding: -7; EBNA-1 inhibitor: 7; EBV gp42 inh: -26; ZTA counter: 3

Results for O=C(COC(=O)c1cc(NS(=O)(=O)c2cccs2)ccc1O)Nc1cc(Cl)ccc1Cl ?
MEX-5 binding: -1; EBNA-1 inhibitor: 36*; EBV gp42 inh: -17; ZTA counter: 12; EBNA-1 inh conf: 15; ZTA counter trip: 6

How did COc1ccc2cc(/C=N/NC(=O)c3ccc(CN(c4ccc(C)c(C)c4)S(C)(=O)=O)cc3)c(Cl)nc2c1 do in these assays?
MEX-5 binding: 4; EBNA-1 inhibitor: 53*; EBV gp42 inh: -49; ZTA counter: -3; EBNA-1 inh conf: 24; ZTA counter trip: 14

How did O=C(Nc1ccccn1)c1cc2cc([N+](=O)[O-])ccc2s1 do in these assays?
MEX-5 binding: -1; EBNA-1 inhibitor: -14; EBV gp42 inh: 10; ZTA counter: 14

What do the screens show for `COC(=O)c1c(NC(=O)c2ccccc2)sc2c1CC(C)(C)OC2`?
MEX-5 binding: -4; EBNA-1 inhibitor: 32*; EBV gp42 inh: -4; ZTA counter: 13; EBNA-1 inh conf: 2; ZTA counter trip: 0

How did CC(C)Cn1c(=O)c(C(=O)NCc2ccc3c(c2)OCO3)c(O)c2ccccc21 do in these assays?
MEX-5 binding: 1; EBNA-1 inhibitor: -11; ZTA counter: -2

How did C[C@H](NC(=O)[C@H]1N2C(=O)c3ccccc3C2SC1(C)C)C(=O)N1CCC[C@H]1C(=O)O (stereo not given in full) do in these assays?
MEX-5 binding: 2; EBNA-1 inhibitor: -4; ZTA counter: 2

What do the screens show for `O=[N+]([O-])c1ccc(C[n+]2cc(-c3ccc(Cl)c(Cl)c3)n3c2CCCCC3)cc1`?
MEX-5 binding: 0; EBNA-1 inhibitor: 33*; EBV gp42 inh: -19; ZTA counter: -6; EBNA-1 inh conf: 0; ZTA counter trip: 10

How did COc1ccc2c(c1)[nH]c1c(=O)n(Cc3ccco3)cnc12 do in these assays?
MEX-5 binding: 0; EBNA-1 inhibitor: 37*; EBV gp42 inh: -16; ZTA counter: 5; EBNA-1 inh conf: -2; ZTA counter trip: -13

How did CC(=O)NC(=S)Nc1cccc2c(C)cc(C)nc12 do in these assays?
MEX-5 binding: -2; EBNA-1 inhibitor: 6; EBV gp42 inh: -3; ZTA counter: 2

How did Cc1ccc(-c2nc3ccccc3[nH]2)cc1NC(=O)c1sc2cc(Cl)ccc2c1Cl do in these assays?
MEX-5 binding: 2; EBNA-1 inhibitor: 92*; EBV gp42 inh: -16; ZTA counter: 8; EBNA-1 inh conf: 83*; ZTA counter trip: 20

What do the screens show for `O=C(CCn1c(=S)oc2ccccc21)Nc1ccc(F)cc1`?
MEX-5 binding: 1; EBNA-1 inhibitor: 48*; EBV gp42 inh: -13; ZTA counter: 7; EBNA-1 inh conf: 19; ZTA counter trip: 2

How did COc1ccc2nc(NC(=O)CC3Oc4ccccc4NC3=O)sc2c1 (stereo not given) do in these assays?
MEX-5 binding: -1; EBNA-1 inhibitor: 56*; EBV gp42 inh: -3; ZTA counter: 9; EBNA-1 inh conf: 20; ZTA counter trip: 11

How did Cc1ccc(C2(c3ccccc3)NC(=O)N(CC(=O)N(C)C3CCS(=O)(=O)C3)C2=O)cc1C (stereo not given) do in these assays?
ZTA counter: -24

Results for O=[N+]([O-])c1cccc(/C=N/Nc2nc(NCc3ccccc3)nc(N3CCOCC3)n2)c1 ?
MEX-5 binding: 0; EBNA-1 inhibitor: 49*; EBV gp42 inh: -23; ZTA counter: 11; EBNA-1 inh conf: 71*; ZTA counter trip: 0

How did N#Cc1ccsc1NC(=O)CCN1CCN(C(c2ccccc2)c2ccccc2)CC1 do in these assays?
MEX-5 binding: 4; EBNA-1 inhibitor: 2; ZTA counter: 3

Results for CC(C)c1ccc(CNC(=O)C2CCCN2S(=O)(=O)c2ccccc2)cc1 (stereo not given) ?
MEX-5 binding: 2; EBNA-1 inhibitor: 2; ZTA counter: -4

What do the screens show for `CCCCn1c(N)c(N(CCOC)C(=O)c2cccc(S(=O)(=O)N(CC)c3ccccc3)c2)c(=O)[nH]c1=O`?
MEX-5 binding: 1; EBNA-1 inhibitor: -1; ZTA counter: -6
